The results in this text go back to PubChem BioAssay (NCATS).

Structures are written as SMILES. Several values for one entry are separate records, joined by “and”; a condition that tells them apart may be missing. Identical values can stand only once. Inconclusive results are not listed. Activity calls are given as the source filed them. The call rests on the fitted dose curve; in most records, active means well fitted inhibition curve with a large enough effect; inconclusive means small, poorly fitted or top-dose-only effect; inactive means flat fitted curve, though single readings scatter.
On the % scale 0 is the no-effect control and ±100 the full control effect; potency means the concentration at half of the fitted maximal effect.

Test system in one test: not listed separately
As to the kind of experiment: Drug repurposing screens with cells derived from glioblastoma tumor samples (AID 1345199). Further: nearly all actives have a fitted effect of over 40% in size. The conditions noted are these: GBM patient neurospheres viability, ATP luminescence, 48 h; at 45.9 µM (top of the series); tumour line B. The method in brief: (§1)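 Four patient lines of CD133+ GBM neurospheres were screened at several concentrations; hits were retested in those lines plus three slower-growing GBM lines, using 48-hour treatment and ATP-based viability.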
Consider `C/C(=C\c1csc(C)n1)[C@@H]1C[C@@H]2O[C@]2(C)CCC[C@H](C)[C@H](O)[C@@H](C)C(=O)C(C)(C)[C@@H](O)CC(=O)O1`, for which the activity, negative = cell killing is -25.2% (inactive).

With `C[C@@H]([C@H](O)c1ccccc1)N(C)C`, the activity, negative = cell killing was -6.97% (inactive).

Take `CN1CCCC(=C(c2cccs2)c2cccs2)C1`: the activity, negative = cell killing was -10.4% (inactive).

The same test, now with this note: GBM patient neurospheres viability, ATP luminescence, 48 h; at 45.9 µM (top of the series); tumour line D.
Regarding `C/C(=C\c1csc(C)n1)[C@@H]1C[C@@H]2O[C@]2(C)CCC[C@H](C)[C@H](O)[C@@H](C)C(=O)C(C)(C)[C@@H](O)CC(=O)O1`, the activity, negative = cell killing was -19.9% (inactive).

Turning to `C[C@@H]([C@H](O)c1ccccc1)N(C)C`, the activity, negative = cell killing is -5.32% (inactive).

As to `[O]=[Cr](=[O])([OH])[O][Cr](=[O])(=[O])[OH]`, the activity, negative = cell killing is -3.21% (inactive).

Regarding `CC(C)(C)c1cc(O)ccc1O`, the activity, negative = cell killing was -24.6% (inactive).

With `CN1CCCC(=C(c2cccs2)c2cccs2)C1`, the activity, negative = cell killing is -24.1% (inactive).

The test is the same for the next values; noted with them: GBM patient neurospheres viability, ATP luminescence, 48 h; at 46.1 µM (top of the series); tumour line C.
As to `C[C@H]1CC[C@@H]2[C@@H](C)[C@H]3[C@H](C[C@H]4[C@@H]5CC=C6CC(O[C@@H]7O[C@H](CO)[C@H](O)[C@H](O[C@@H]8O[C@H](CO)[C@@H](O)[C@H](O)[C@H]8O)[C@H]7O[C@H]7O[C@@H](C)[C@H](O)[C@@H](O)[C@H]7O)CC[C@]6(C)[C@H]5CC[C@]34C)N2C1` (stereo partly specified), the activity, negative = cell killing is -1.25% (inactive).

As for `[O]=[Cr](=[O])([OH])[O][Cr](=[O])(=[O])[OH]`, the activity, negative = cell killing was -22.8% (inactive) and -5.59% (inactive).

With `CC(C)(C)c1cc(O)ccc1O`, the activity, negative = cell killing was 3.11% (inactive).

For `O=[N+]([O-])C(Br)(CO)CO`, the activity, negative = cell killing was -7.96% (inactive).

For the molecule `C=CC[C@]1(O)CC[C@H]2[C@@H]3CCC4=CCCC[C@@H]4[C@H]3CC[C@@]21C`, the activity, negative = cell killing was -3.65% (inactive).

Another test has as its system astro (control astrocytes). The test is described as above. The conditions noted are these: viability, ATP luminescence, 48 h; series mostly up to 45.9 µM. The method in brief: as §1
On to `C[C@@H](Cc1ccccc1)NCCC(c1ccccc1)c1ccccc1`, for which the Potency entry was “inactive”.

Turning to `CO[C@H]1[C@@H](O)C[C@H](O[C@H]2[C@@H](O)C[C@H](O[C@H]3[C@@H](O)C[C@H](O[C@H]4CC[C@@]5(C)[C@H](CC[C@@H]6[C@@H]5C[C@@H](O)[C@]5(C)[C@@H](C7=CC(=O)OC7)CC[C@]65O)C4)O[C@@H]3C)O[C@@H]2C)O[C@@H]1C`, the Potency is 0.282 µM (active).

Turning to `C[C@H]1CC[C@@H]2[C@@H](C)[C@H]3[C@H](C[C@H]4[C@@H]5CC=C6CC(O[C@@H]7O[C@H](CO)[C@H](O)[C@H](O[C@@H]8O[C@H](CO)[C@@H](O)[C@H](O)[C@H]8O)[C@H]7O[C@H]7O[C@@H](C)[C@H](O)[C@@H](O)[C@H]7O)CC[C@]6(C)[C@H]5CC[C@]34C)N2C1` (stereo partly specified), the Potency is 22.4 µM (active).

In the case of `Cc1cc(C)cc(C(=O)OC2C[C@H]3CC[C@@H](C2)N3C)c1` (stereo partly specified), the Potency result is “inactive”.

With `CN1C2CCC1CC(OC(c1ccccc1)c1ccc(Cl)cc1)C2` (stereo unspecified), the Potency was 17.8 µM (active).

Turning to `CC(=O)O[C@H]1C[C@H](O[C@H]2[C@@H](O)C[C@H](O[C@H]3[C@@H](O)C[C@H](OC4CC[C@@]5(C)[C@H](CC[C@@H]6[C@@H]5CC[C@]5(C)[C@@H](C7=CC(=O)OC7)CC[C@]65O)C4)O[C@@H]3C)O[C@@H]2C)O[C@H](C)[C@H]1O[C@@H]1O[C@H](CO)[C@@H](O)[C@H](O)[C@H]1O` (stereo partly specified), the Potency was 0.251 µM (active).

In the case of `C[C@H]1CC[C@]2(NC1)O[C@H]1C[C@H]3[C@@H]4CC[C@H]5C[C@@H](O[C@@H]6O[C@H](CO)[C@H](O[C@@H]7O[C@H](CO)[C@@H](O)[C@H](O[C@@H]8OC[C@@H](O)[C@H](O)[C@H]8O)[C@H]7O[C@@H]7O[C@H](CO)[C@@H](O)[C@H](O)[C@H]7O)[C@H](O)[C@H]6O)CC[C@]5(C)[C@H]4CC[C@]3(C)[C@H]1[C@@H]2C`, the Potency is 3.16 µM (active).

Turning to `C[C@@H]([C@H](O)c1ccccc1)N(C)C`, the Potency entry is “inactive”.

On to `[O]=[Cr](=[O])([OH])[O][Cr](=[O])(=[O])[OH]`, for which the Potency result is “inactive”.

Regarding `O=c1c2ccccc2[se]n1-c1ccccc1`, the Potency was 22.4 µM (active).

Take `O=C1C=C2C=C[C@@H]3C[C@@]2(O1)[C@H]1CCCCN31`: the Potency was 17.8 µM (active).

On to `CN1CCCC(=C(c2cccs2)c2cccs2)C1`, for which the Potency result was “inactive”.

Take `O=C1CN=C(c2ccccc2)c2cc(Cl)ccc2N1CC1CC1`: the Potency entry was “inactive”.

With `[Cl-].[Cl-].[Hg+2]`, the Potency is 7.94 µM (active).

On to `O=[N+]([O-])C(Br)(CO)CO`, for which the Potency is 22.4 µM (active).

For the molecule `CNC(=O)Oc1ccccc1C(=O)Nc1ccccc1`, the Potency was 22.4 µM (active).

In the case of `[H+].[H+].[Hg+2].[O-]B([O-])[O-].[c-]1ccccc1`, the Potency was 2.82 µM (active).

As for `C=CC[C@]1(O)CC[C@H]2[C@@H]3CCC4=CCCC[C@@H]4[C@H]3CC[C@@]21C`, the Potency result is “inactive”.

As for `CCN(CC)CCO[C@H]1CC[C@@]2(C)C(=CC[C@@H]3[C@@H]2CC[C@]2(C)C(=O)CC[C@@H]32)C1`, the Potency entry is “inactive”.

Turning to `CC(=O)O[C@H]1C[C@H](O[C@H]2[C@@H](O)C[C@H](O[C@H]3[C@@H](O)C[C@H](O[C@H]4CC[C@@]5(C)[C@H](CC[C@@H]6[C@@H]5C[C@@H](O)[C@]5(C)[C@@H](C7=CC(=O)OC7)CC[C@]65O)C4)O[C@@H]3C)O[C@@H]2C)O[C@H](C)[C@H]1O[C@@H]1O[C@H](CO)[C@@H](O)[C@H](O)[C@H]1O`, the Potency is 0.282 µM (active).

On to `O=C(C[C@@H]1NCCC[C@H]1O)Cn1cnc2cc(Br)c(Cl)cc2c1=O`, for which the Potency result is “inactive”.

On to `COC(COC(N)=O)C1=C(N2CC2)C(=O)C(C)=C(N2CC2)C1=O` (stereo unspecified), for which the Potency is 2.24 µM (active).

In the case of `C[C@]12CC[C@H](O)C[C@H]1CC[C@@H]1[C@@H]2CC[C@]2(C)[C@@H](c3ccc(=O)oc3)C[C@H]3O[C@]132`, the Potency is 1.58 µM (active).
